The values below come from PubChem BioAssay (Tox21).

Inconclusive results are not listed. Unmarked numbers belong to inactive results. Active and inactive are the calls of the source. The call rests on the fitted dose curve.
On the % scale 0 is the no-effect control and ±100 the full control effect.

The nature of this experiment: qHTS assay to identify small molecule agonists or antagonists of the thyroid stimulating hormone receptor (TSHR) signaling pathway - wild type cell line counter screen (AID 1259384). The following applies: HEK293 wild type, cAMP HTRF counter-screen, hits give high values; series mostly up to 92.4 µM. In short, it runs like this:
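Wild-type HEK293 cells were plated 18 h at 37 C/5% CO2, pin-dosed with compound plus Ro20-1724 medium, held 30 min at room temperature, then given cAMP-d2 and anti-cAMP-cryptate; fluorescence was read after 1 h. Fifteen concentrations, triplicate.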
(In qHTS, concentration-response curves come from the screen itself.)
As for `CC(C)c1ccccc1`, the result was inactive.

With `CC(C)CCCCCCc1ccc(OCCOCCO)cc1`, the call was inactive.

With `Cc1ccsc1C(=CCCN1CCC[C@@H](C(=O)O)C1)c1sccc1C`, the call was inactive.

Regarding `Cc1ncc(CO)c(CN)c1O`, the molecule was called inactive.

`CC(CNC1CCCCC1)OC(=O)c1ccccc1` (centres undefined): the molecule was classed as inactive.

In the case of `C[C@@H]1CN(c2c(F)c(F)c3c(=O)c(C(=O)O)cn(C4CC4)c3c2F)C[C@H](C)N1`, the cAMP activity change was -0.3% [at 18.9 µM].

`CC(=O)N(CC(O)CN(C(C)=O)c1c(I)c(C(=O)NCC(O)CO)c(I)c(C(=O)NCC(O)CO)c1I)c1c(I)c(C(=O)NCC(O)CO)c(I)c(C(=O)NCC(O)CO)c1I` (centres undefined): the outcome was inactive.

In the case of `CC(C)(C)c1cccc(O)c1`, the molecule was classed as inactive.

`C[C@@H](N)C(=O)O`: the molecule was called inactive.

With `CCC(=O)O[C@]1(C(=O)SCF)[C@H](C)C[C@H]2[C@@H]3C[C@H](F)C4=CC(=O)C=C[C@]4(C)[C@@]3(F)[C@@H](O)C[C@@]21C`, the molecule was classed as inactive.

As to `Cc1c(C(=O)NCCO)[n+](=O)c2ccccc2n1[O-]`, the call was inactive.

Take `CCCNC(C)C(=O)Nc1c(C)csc1C(=O)OC` (centres undefined): the molecule was called inactive.

`CCN(CC)CCNC(=O)COc1ccc(Cl)cc1`: the molecule was called inactive.

`CC(=O)OC(C)OC(C)=O`: the molecule was called inactive.

Consider `CN(C)Cc1ccccc1`, for which the molecule was called inactive.

Turning to `O=c1[nH]c(=O)n([C@H]2C[C@H](O)[C@@H](CO)O2)cc1C(F)(F)F`, the call was inactive.

As to `CC1=C2[C@H](/C=C(\C)C(=O)O)CC[C@@H](C)[C@H]2CC1`, the molecule was called inactive.

On to `Nc1cccc(S(=O)(=O)O)c1`, for which the molecule was called inactive.

With `FC(F)(F)C(F)(F)C(F)(F)C(F)(F)C(F)(F)C(F)(F)C(F)(F)C(F)(F)Br`, the result was inactive.

In the case of `N#CSCC(=O)O`, the molecule was classed as inactive.

With `CC(=O)O[C@H]1CC[C@@]2(C)C(=CC[C@@H]3[C@@H]2CC[C@]2(C)C(C(C)=O)=CC[C@@H]32)C1`, the outcome was inactive.

As to `CCCC(CCC)(C(=O)OCC)C(=O)OCC`, the call was inactive.

Regarding `CC(Oc1c(Cl)cccc1Cl)C1=NCCN1` (centres undefined), the molecule was called inactive.

Turning to `CCN(CC)CC1CCCCN1CC(=O)N1c2ccccc2C(=O)Nc2cccnc21` (centres undefined), the result was inactive.

On to `COC(C)CCO` (centres undefined), for which the molecule was classed as inactive.

With `COC(=O)C(C)O` (centres undefined), the outcome was inactive.

Regarding `O=Cc1ccc(O)c(O)c1O`, the molecule was called inactive.

On to `CN1CCN(N)CC1`, for which the outcome was inactive.

On to `CN1CCN(C2=Nc3cc(F)ccc3Cc3ccccc32)CC1`, for which the call was inactive.
